ChEMBL document CHEMBL3988442, “University of Dundee, Small-Polar-MMV Screening Library” (2021)

Columns and labels:
[1] = biological target: T1, Aspartate--tRNA(Asp/Asn) ligase (Mycobacterium tuberculosis (strain ATCC 25618 / H37Rv)) (UniProt P9WFW3); assay: Assay for Asp RNA synthetase-1 from Mycobacterium tuberculosis; type: functional; set-up: scale not given: direction of the effect not stated beside the values; conditions: 30 µM; also: in the data most compounds retested in dose-response had high values
T1 sequence (whole entry): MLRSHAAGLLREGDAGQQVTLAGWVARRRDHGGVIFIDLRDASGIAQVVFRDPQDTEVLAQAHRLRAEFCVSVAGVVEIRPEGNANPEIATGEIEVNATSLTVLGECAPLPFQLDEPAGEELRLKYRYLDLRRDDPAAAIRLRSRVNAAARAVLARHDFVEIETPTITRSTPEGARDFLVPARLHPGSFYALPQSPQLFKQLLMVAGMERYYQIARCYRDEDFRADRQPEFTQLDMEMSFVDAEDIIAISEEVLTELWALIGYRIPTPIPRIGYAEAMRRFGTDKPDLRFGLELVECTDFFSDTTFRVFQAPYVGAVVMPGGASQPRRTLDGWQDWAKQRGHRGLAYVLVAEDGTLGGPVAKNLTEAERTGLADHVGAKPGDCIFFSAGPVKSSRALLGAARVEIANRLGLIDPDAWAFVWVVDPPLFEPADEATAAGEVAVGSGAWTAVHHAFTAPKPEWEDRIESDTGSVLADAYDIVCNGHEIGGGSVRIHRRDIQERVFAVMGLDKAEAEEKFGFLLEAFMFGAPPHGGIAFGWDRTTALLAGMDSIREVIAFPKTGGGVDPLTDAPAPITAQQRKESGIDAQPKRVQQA

[2] = biological target: Shiga toxin 2 (Escherichia coli O157:H7) (UniProt P09385+P09386); assay: E. coli 0.157:H7 Shiga Toxin SOP - stx2 screening assay; type: functional; set-up: scale not given: direction of the effect not stated beside the values; conditions: 30 µM

| SMILES | Percent Effect [1] [%] | Percent Effect [2] [%] |
| --- | --- | --- |
| COc1ccc(S(=O)(=O)NCc2cccnc2N(C)C)cc1F | -1.03 | -9.13 |
| CC(NCc1ccc(F)cc1)c1ccc(OCC(=O)NC2CC2)cc1 (stereo not drawn) | 0.888 | -19.1 |
| COc1ccc(C2CC(=O)Nc3c2cnn3C2CCCC2)cc1 (stereo not drawn) | -1.45 | 10.9 |
| Cc1cc(C(=O)N2CCc3nnc(N)cc3C2)c(C)n1-c1cccnc1 | 7.03 | -28.4 |
